Source: PubChem BioAssay (National Center for Advancing Translational Sciences (NCATS))
GRP78 ERSR act: qHTS for Inducers of the Endoplasmic Reticulum Stress Response (ERSR) in Human Glioma: qHTS. AID 602332, 2012. U87-MG GRP78 promoter luciferase reporter, 16 h. Potency, µM, for inactives: top-dose activation, actives largely listed as activators. 0.02% of 420,000 active; note: potency is the fitted concentration of half-maximal effect; series mostly up to about 76 µM; % of control where 0% means no effect; nearly all actives have a fitted effect of over 35% in size
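ERSR induction read as luciferase luminescence (Bright-Glo, 10 min at room temperature) in stably transfected human U87-MG glioma cells exposed to compounds for 16 h, using GRP78 as sensor.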
Nrf2 inh: Nrf2 qHTS screen for inhibitors; A549 ARE-Fluc reporter, luciferase luminescence, 18-24 h; Potency, µM (highest dose often 46 µM), without a hit: at the top dose activity change, negative = inhibition, usual class: inhibitors; 2.1% of 360,000 active; AID 504444, 2011; note: potency is the fitted concentration of half-maximal effect; % is set by controls: 0 for no effect and ±100 for the full control effect; nearly all actives have a fitted effect of over 60% in size
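A549 ARE_Fluc cells (5000/well, 5% FBS OPTI-MEM) pre-incubated 2 h, then treated with compounds 18-24 h at 37C/5% CO2 in concentration-response. CellTiter-Fluor viability read first; BugLite luciferase luminescence after 15 min at room temperature gives Nrf2 activity.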
Nrf2 ARE act: qHTS of Nrf2 Activators; AREc32 ARE-luciferase reporter (MCF7-derived line), luminescence, 24 h; Potency, µM (series often up to 46.1 µM), for the others: at the highest dose activation, hits mostly activators; 0.31% of 410,000 active; AID 624171, 2012; note: potency is the fitted concentration of half-maximal effect; % of control where 0% means no effect; nearly all actives have a fitted effect of over 65% in size
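Each well held 1000 AREc32 cells, which were incubated with compound for 24 hr at 37 deg C after overnight attachment, and ARE reporter activity was quantified by firefly luciferase luminescence.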
Mito fusion act: qHTS Assay for Small Molecule Inhibitors of Mitochondrial Division or Activators of Mitochondrial Fusion. AID 485298, 2010. S. cerevisiae fusion-defective mutant growth rescue, CellTiterGlo 48 h. 0.23% of 320,000 active. Potency, µM (highest dose often 46.1 µM), for the others: at the highest dose growth rescue (activation), usual class: activators; note: potency is the fitted concentration of half-maximal effect; % of control where 0% means no effect; nearly all actives have a fitted effect of over 45% in size
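Yeast fusion mutant, YPEG (non-fermentable carbon), compound, 48 h at 37C non-permissive; CellTiterGlo added, 10 min RT, luminescence read. Rescued growth = division inhibition.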
A549 viability: Nrf2 qHTS screen for inhibitors: counterscreen for cytotoxicity; A549 ARE-Fluc cells, CellTiter-Fluor viability, 18-24 h; Potency, µM (series often up to 46 µM), for inactives: at the top dose activity change, negative = cytotoxicity, actives largely listed as inhibitors; 0.16% of 390,000 active; note: potency is the fitted concentration of half-maximal effect; % is set by controls: 0 for no effect and ±100 for the full control effect
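Cytotoxicity counterscreen: CellTiter-Fluor fluorescence was measured in A549 ARE_Fluc cells after 18-24 h of compound exposure in a concentration series. The subsequent BugLite luminescent read reports ARE-luciferase activity.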
miR-21 act: qHTS Assay for Modulators of miRNAs and/orActivators of miR-21; HeLa miR-21 FLuc reporter, luciferase, 48 h; Potency, µM (highest dose often 38.3 µM), for inactives: top-dose activity change, positive = activation, usual class: activators; 340,000 tested, under 10 active; AID 2288, 2010;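 note: % of control where 0% means no effect; miR-21 action dims this reporter so a rising signal means less miR-21 action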
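Luminescence from a firefly luciferase reporter carrying a miR-21 binding site downstream, stably expressed under a CMV promoter in HeLa cells that make miR-21 endogenously, reports miRNA modulation after 48 h compound exposure up to approximately 40uM final.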
Starred values were filed as active, the others as inactive; ? = inconclusive; / = no result given. Shown are actives, neighbours in structure and some others; about 2.3% of the full set was active somewhere. Calls come from the whole dose curve; as a rule, active = well fitted curve in the direction sought with a large enough effect; inconclusive = small, poorly fitted or top-dose-only effect, or another doubt; inactive = no such curve, though single readings can be large; an effect the other way counts as inactive or inconclusive.

SMILES	GRP78 ERSR act	Nrf2 inh	Nrf2 ARE act	Mito fusion act	A549 viability	miR-21 act
C=CCNc1nc(N)c([N+](=O)[O-])c(Nc2ccccc2OC)n1	-7%	21µM*	2%	-40%	-19%	-2%
Cc1ccc(C(=O)Nc2cccc(S(=O)(=O)N3CCCCC3)c2)cc1[N+](=O)[O-]	-3%	16µM*	1%	5%	-15%	/
CC(C)=CCC/C(C)=C/CNC(=O)C[C@H]1C[C@H](C(=O)N(C(C)C)C(C)C)[C@@]2(C)c3[nH]c4cc(-c5ccco5)ccc4c3CCN2C1=O	0%	23µM*	15%	/	?	/
O=C(NNC(=O)c1nc(Cl)ccc1Cl)c1ccc(F)cc1	-2%	3%	?	2%	1%	-5%
COc1ccc(CNC(=O)c2c(O)c3ccccc3n(C)c2=O)cc1	-5%	-5%	0%	5%	0%	-3%
O=C(Nc1cccc(S(=O)(=O)Nc2ccccc2Cl)c1)c1ccc(Cl)nc1	-3%	5.2µM*	-1%	-4%	-15%	?
CC(=O)c1cn(CC(=O)Nc2c(C)cccc2C)c2ccccc12	-2%	9.2µM*	-1%	-1%	-11%	15%
O=C(Nc1cccc(Cl)c1)c1ccc(F)c(S(=O)(=O)N2CCN(c3ccccn3)CC2)c1	-4%	21µM*	4%	12%	-9%	3%
CCOc1ccc(-c2c(C(=O)N/N=C/c3ccc(C)s3)nnn2-c2nonc2N)cc1	-4%	23µM*	-1%	-1%	-15%	0%
O=C(Nc1ccccc1)C1=C[C@@H](c2ccc(C(F)(F)F)cc2)C[C@@H](OCCCCO)O1	12%	25%	3%	/	-8%	/
O=C(N/N=C/C(Br)=C/c1ccccc1)NC1CCCCC1	8%	1%	?	-39%	-10%	-32%
CCC(C)[C@H](NC(=O)N1CC(=O)Nc2ccccc21)C(=O)Nc1ccccc1C (stereo partly drawn)	-3%	-7%	-1%	1%	-11%	24%
CN(C(=O)c1ccc(OC2CCN(S(=O)(=O)N(C)C)CC2)cc1)C1CCCCC1	0%	-9%	3%	6%	0%	-12%
CCN(C(=O)Cn1nc(Cc2cccnc2)c2ccccc2c1=O)c1cc(C)ccc1C	-2%	18µM*	1%	/	18%	-10%
COC(=O)c1c(NC(=O)COC(=O)c2ccc(NC(=O)CC#N)cc2)sc2c1CCCCC2	-5%	-6%	0%	-6%	-2%	-9%
